Broadly, the AC50 is the midpoint of the concentration-response curve, whichever way the signal moves.

These results are taken from PubChem BioAssay (EPA / NIEHS).

SMILES strings stand for the structures. The source made the active and inactive calls. How the source made its calls: active means hit-call score of the fitted dose curve at least 0.9, where 1 is the maximum; inactive means score below 0.9.

Read-out in test [1]: E-selectin (Homo sapiens) (UniProt P16581)
The test is described as follows: BSK_LPS_Eselectin: BioMAP Diversity Plus: LPS Assay for Eselectin Biomarker Activity (AID 2283077). To be noted: primary human HUVEC with PBMC; actives raise or lower the signal. An outline of the steps: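 Signal of E-selectin, detected by ELISA, served as the endpoint; cells were umbilical vein endothelium with PBMC, read 24 h after treatment. DMSO defined baseline, and both increases and decreases were fitted.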

Read-out in test [2]: Interleukin-8 (IL8), CXCL8 (gene 3576)
Nature of the test: BSK_LPS_IL8: BioMAP Diversity Plus: LPS Assay for Interleukin-8 (IL8) Biomarker Activity (AID 2283078). The following applies: primary human HUVEC with PBMC; actives raise or lower the signal. In outline:
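Endothelial cells and PBMC from human donors are co-cultured, treated with chemicals and LPS, then assayed for IL-8 by ELISA after 24 h. Parallel SRB staining (0.1% SRB after 10% TCA fixation, 560 nm) flags cytotoxicity.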

The nature of test [3]: BSK_LPS_SRB: Viability Assessment in the BioMAP Diversity Plus: LPS Assay (AID 2283079).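 Further: total protein by sulforhodamine B absorbance as a cytotoxicity measure; measured one day after compound addition; fitted in both directions against DMSO so loss or gain of signal counts.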 The following applies: primary human HUVEC with PBMC. In outline: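 Overt cytotoxicity was gauged by sulforhodamine B total-protein staining in a primary human vascular endothelial and mononuclear cell co-culture 24 h post-dosing. Activity was fitted in both directions relative to DMSO.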

Read-out in test [4]: Interleukin-1 alpha (IL1a), IL1A (gene 3552)
Nature of the test: BSK_LPS_IL1a: BioMAP Diversity Plus: LPS Assay for Interleukin-1 alpha (IL1a) Biomarker Activity (AID 2283080). To be noted: primary human HUVEC with PBMC; actives raise or lower the signal. In outline: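 Measured: IL-1 alpha via ELISA at 24 h in LPS-activated human umbilical vein endothelium–PBMC co-culture. Baseline: DMSO, bidirectional fitting.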

Read-out in test [5]: Monocyte Chemoattractant Protein-1 (MCP1), CCL2 (gene 6347)
Nature of the test: BSK_LPS_MCP1: BioMAP Diversity Plus: LPS Assay for Monocyte Chemoattractant Protein-1 (MCP1) Biomarker Activity (AID 2283081).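 On AC50: secreted MCP-1 protein quantified by ELISA in culture supernatant.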 To be noted: primary human HUVEC with PBMC; actives raise or lower the signal. In outline: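 LPS-stimulated HUVEC/PBMC co-culture; chemical, 24 h; MCP-1 by ELISA; bidirectional fit vs DMSO; cytotoxicity via SRB (0.1% stain, 10% TCA fix, 560 nm) in parallel wells.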

A short description of test [6]: BSK_LPS_PGE2: BioMAP Diversity Plus: LPS Assay for Prostaglandin E2 (PGE2) Biomarker Activity (AID 2283082).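 On AC50: secreted prostaglandin E2 measured by ELISA in LPS-stimulated co-culture.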 To be noted: primary human HUVEC with PBMC; actives raise or lower the signal. In outline: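 ELISA read-out of PGE2 from human umbilical vein endothelial cells co-cultured with peripheral blood mononuclear cells under LPS, 24 h post-dose. Gain or loss of signal scored relative to DMSO baseline.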

Read-out in test [7]: Macrophage colony-stimulating factor (MCSF), CSF1 (gene 1435)
The test is described as follows: BSK_LPS_MCSF: BioMAP Diversity Plus: LPS Assay for Macrophage colony-stimulating factor (MCSF) Biomarker Activity (AID 2283083). The following applies: primary human HUVEC with PBMC; actives raise or lower the signal. In outline: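 Compound is added to a human vascular primary co-culture of umbilical vein endothelium and blood mononuclear cells. After 24 h, M-CSF is quantified by ELISA. Signal changes are fitted in both directions against DMSO.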

Read-out in test [8]: Tissue Factor, F3 (gene 2152)
Nature of the test: BSK_LPS_TissueFactor: BioMAP Diversity Plus: LPS Assay for Tissue Factor Biomarker Activity (AID 2283084). To be noted: primary human HUVEC with PBMC; actives raise or lower the signal. An outline of the steps: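 In this co-culture system of umbilical vein endothelium with PBMC, stimulated with LPS, cell-surface CD142 is detected by ELISA at 24 h. Endpoint values derive from bidirectional fitting, DMSO serving as baseline.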

Read-out in test [9]: Vascular cell adhesion molecule 1 (VCAM1), VCAM1 (gene 7412)
The test is described as follows: BSK_LPS_VCAM1: BioMAP Diversity Plus: LPS Assay for Vascular cell adhesion molecule 1 (VCAM1) Biomarker Activity (AID 2283086). The following applies: primary human HUVEC with PBMC; actives raise or lower the signal. In outline:
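ELISA read-out of VCAM-1 at 24 h post-dosing in an LPS-driven HUVEC/PBMC primary human co-culture; gain or loss of signal fitted bidirectionally against DMSO baseline. Cytotoxicity tracked in parallel cultures by SRB total-protein staining.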

Read-out in test [10]: Tumor necrosis factor (Homo sapiens) (UniProt P01375)
The test is described as follows: BSK_LPS_TNFa: BioMAP Diversity Plus: LPS Assay for Tumour Necrosis Factor alpha (TNFa) Biomarker Activity (AID 2283085).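 On AC50: TNFa protein level quantified by ELISA in the co-culture.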 To be noted: primary human HUVEC with PBMC; actives raise or lower the signal. In outline: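 HUVEC/PBMC co-culture, LPS-stimulated; 24 h post-dose; TNFa by ELISA; gain or loss of signal fitted bidirectionally vs DMSO baseline.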

Chain of Tumor necrosis factor (Homo sapiens) (P01375 whole entry, looked up): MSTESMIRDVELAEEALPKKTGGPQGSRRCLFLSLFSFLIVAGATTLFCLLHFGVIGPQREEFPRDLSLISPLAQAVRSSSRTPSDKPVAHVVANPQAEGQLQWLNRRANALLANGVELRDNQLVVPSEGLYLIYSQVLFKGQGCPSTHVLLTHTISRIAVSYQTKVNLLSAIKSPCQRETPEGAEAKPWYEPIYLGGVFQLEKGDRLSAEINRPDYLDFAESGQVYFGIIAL
Chain of E-selectin (Homo sapiens) (P16581 whole entry, looked up): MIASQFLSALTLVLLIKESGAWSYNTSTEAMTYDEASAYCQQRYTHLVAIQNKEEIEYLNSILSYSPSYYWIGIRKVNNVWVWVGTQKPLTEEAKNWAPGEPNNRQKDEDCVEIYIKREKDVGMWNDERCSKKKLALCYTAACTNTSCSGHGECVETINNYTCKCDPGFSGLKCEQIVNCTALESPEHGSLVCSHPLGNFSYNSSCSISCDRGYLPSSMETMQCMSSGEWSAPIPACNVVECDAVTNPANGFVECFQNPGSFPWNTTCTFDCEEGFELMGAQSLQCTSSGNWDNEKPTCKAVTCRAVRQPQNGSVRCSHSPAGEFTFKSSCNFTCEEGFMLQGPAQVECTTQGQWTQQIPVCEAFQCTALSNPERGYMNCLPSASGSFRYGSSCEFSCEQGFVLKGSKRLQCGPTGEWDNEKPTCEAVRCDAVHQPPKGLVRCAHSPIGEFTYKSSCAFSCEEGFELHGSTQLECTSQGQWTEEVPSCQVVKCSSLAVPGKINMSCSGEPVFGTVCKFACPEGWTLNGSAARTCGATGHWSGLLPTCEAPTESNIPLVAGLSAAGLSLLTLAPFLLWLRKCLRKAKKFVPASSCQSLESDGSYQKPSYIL

Turning to `CCCCC(CC)COP(=O)(OCC(CC)CCCC)OCC(CC)CCCC` (stereo not given), the result in [1], in [3], in [4], in [5], in test [6] and in test [7] was inactive. In addition, the outcome in test [8] and in test [9] was inactive. Besides, the AC50 in test [2] was 5.39 µM (active).

Turning to `O=C1c2c(O)cccc2Cc2cccc(O)c21`, the result in test [1], in test [2], in test [3], in test [4], in test [5] and in test [6] was inactive. The outcome in test [7], in test [8] and in [9] was inactive.

With `CC(=O)[C@@]1(O)CC[C@H]2[C@@H]3CCC4=CC(=O)CC[C@]4(C)[C@H]3CC[C@@]21C`, the outcome in [1], in test [2], in [3], in test [4], in test [5] and in [6] was inactive. In addition, the result in test [7], in test [8] and in test [9] was inactive.

For `CC(C)OC(=O)C(C)(C)Oc1ccc(C(=O)c2ccc(Cl)cc2)cc1`, the outcome in [1], in test [4], in test [8] and in test [10] was inactive. Further, the AC50 in [2] was 32 µM (active); in test [3], 27.8 µM (active); in test [5], 29.7 µM (active); in test [7] it was 27.3 µM (active); in test [9], 32.2 µM (active).

For the molecule `COc1ccc(OC(F)(F)F)cc1CN[C@H]1CCCN[C@H]1c1ccccc1`, the result in test [1], in [4], in test [6], in [7] and in test [8] was inactive. In addition, the AC50 in [2] was 9.98 µM (active); in [3] it was 20 µM (active); in test [5] it was 7.98 µM (active); in test [9] it was 14.6 µM (active).

Turning to `CCCCCCC(C=O)=Cc1ccccc1`, the result in [1], in test [5], in test [7] and in [8] was inactive. Besides, the AC50 is 30.2 µM (active) in test [2]; 29.3 µM (active) in test [3]; 33.6 µM (active) in test [4]; 15.3 µM (active) in [6]; 29.7 µM (active) in [9].

As for `O=Cc1ccccc1C=O`, the outcome in test [1], in test [2], in test [3], in test [4], in test [5] and in test [6] was inactive. The outcome in test [7], in test [8] and in test [9] was inactive.

On to `COC(=O)CCC(=O)OC`, for which the outcome in test [1], in [2], in test [3], in [4], in test [5] and in test [7] was inactive. For the same molecule, the outcome in [8], in test [10] and in test [9] was inactive.

For `CCCCCCCCCC[N+](C)(C)[O-]`, the result in test [1], in [2], in [3], in [4], in test [5] and in test [6] was inactive. Moreover, the result in test [7] and in test [8] was inactive. For the same molecule, in [9], the AC50 is 35.5 µM (active).

Take `O=C(O)c1cccnc1`: the result in [1], in [2], in test [3], in test [4], in [5] and in test [6] was inactive. Also, the outcome in test [7], in test [8] and in test [9] was inactive.

As for `CS(=O)(=O)c1ccc([C@@H](C[C@H]2CCC(=O)C2)C(=O)Nc2cnccn2)cc1Cl`, the result in test [1], in test [2], in [3], in test [4], in test [5] and in test [7] was inactive. The result in test [8], in [10] and in test [9] was inactive.

For the molecule `C#CC(O)C(CC)CCCC` (stereo not given), the outcome in test [1], in [2], in [3], in test [4], in test [5] and in [7] was inactive. Also, the result in [8], in test [10] and in [9] was inactive.

Turning to `CCCCCCCCCCCCCCOS(=O)(=O)O`, the result in test [1], in [2], in test [3], in test [4], in [5] and in test [7] was inactive. Moreover, the result in test [8], in test [10] and in [9] was inactive.

`CC(=O)S[C@H](C(=O)N[C@H]1Cc2ccccc2[C@H]2CCC[C@@H](C(=O)O)N2C1=O)C(C)C`: the outcome in [1], in test [2], in test [3], in [4], in [5] and in [7] was inactive. Besides, the outcome in test [8], in test [10] and in [9] was inactive.

As for `CC(C)(O)c1ccc(CNC(=O)c2cccnc2Oc2ccc(F)cc2)cc1`, the result in [1], in test [2], in test [3], in test [4], in test [5] and in test [6] was inactive. Besides, the outcome in test [7], in test [8] and in test [9] was inactive.

Take `CC1(C)C(=O)NC(=O)N1CO`: the result in test [1], in [2], in test [3], in test [4], in [5] and in [7] was inactive. Moreover, the result in test [8] and in [9] was inactive. Also, the AC50 in test [6] is 0.749 µM (active).

For the molecule `CC(COCC(C)OC(=O)c1ccccc1)OC(=O)c1ccccc1` (stereo not given), the outcome in test [1], in test [2], in test [3], in [4], in [5] and in [7] was inactive. Moreover, the result in test [8], in test [10] and in [9] was inactive.

`CC(=O)CC(c1ccccc1)c1c(O)c2ccccc2oc1=O` (stereo not given): the result in [1], in test [2], in test [3], in [4], in test [5] and in test [7] was inactive. Besides, the outcome in test [8] and in test [9] was inactive. In addition, the AC50 in test [10] was 0.711 µM (active).

Turning to `OCC(CO)n1cnc(-c2ccc(F)cc2)c1-c1ccnc(Oc2ccccc2)n1`, the AC50 was 1.09 µM (active) in test [1]; 0.544 µM (active) in test [2]; 0.148 µM (active) in test [4]; 0.51 µM (active) in test [5]; 1.72 µM (active) in test [7]; 0.532 µM (active) in test [8]. Also, the outcome in [3] and in [9] was inactive.

In the case of `C/C=C/c1ccc(OC)cc1`, the outcome in [1], in test [2], in test [3], in [4], in test [7] and in test [8] was inactive. For the same molecule, the outcome in [10] and in [9] was inactive. The AC50 in [5] is 13.8 µM (active).

Turning to `CCCC[C@H]1CN(CC2CCOCC2)C(=O)OC12CCN(C1(C)CCN(C(=O)c3c(C)ncnc3C)CC1)CC2`, the result in test [1], in test [2], in test [3], in test [4], in test [5] and in [7] was inactive. Also, the result in test [8], in test [10] and in test [9] was inactive.

In the case of `O=C(N[C@@H](c1ccccc1)[C@@H]1CCCCN1)c1cccc(C(F)(F)F)c1Cl`, the AC50 was 5.55 µM (active) in [1]; 17.9 µM (active) in test [2]; 23.4 µM (active) in test [3]; 20 µM (active) in test [4]; 22.7 µM (active) in [5]; 20 µM (active) in [9]. The outcome in [7], in [8] and in test [10] was inactive.

For `Cc1c(C)c2c(c(C)c1O)CCC(C)(COc1ccc(CC3SC(=O)NC3=O)cc1)O2` (stereo not given), the AC50 in test [1] was 30.3 µM (active); in test [2] it was 32.1 µM (active); in test [3], 26.3 µM (active); in [4], 32.7 µM (active); in test [5], 30.8 µM (active); in test [7], 31.6 µM (active). Further, the AC50 in [8] was 34.8 µM (active); in test [9] it was 30.5 µM (active).
